From PubChem BioAssay AID1159580 (chemical genetic matrix, 2015)
Screen size: about 5,500 compounds; about 2,000 (36%) were called active. Another 18% or so got no clear call; they are omitted. Rule as the data show it: active = normalized growth mostly below about 0.91 (no sharp cut-off); inconclusive = no clear call, values can overlap the other calls; inactive = mostly above about 0.92. This is one part of the list.

Experiment: chemical genetic growth profiling, strain panel (AID 1159580);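 also: tested at 20 µM; growth read once vehicle control cultures reached saturation at 30 °C; 1 = growth at the plate median or of vehicle wells; lower values mean less growth of the strain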
Conditions: growth OD

Measured: normalized growth

CC[n+]1c(-c2ccccc2)c2cc(N)ccc2c2ccc(N)cc21
active: S. cerevisiae deletion strains, locus YJR075W, strain HOC1, hits give low values 0.665 | S. cerevisiae deletion strains, locus YKL009W, strain mrt4, hits give low values 0.867 | S. cerevisiae deletion strains, locus YKL068W, hits give low values 0.881 | S. cerevisiae deletion strains, locus YKL085W, strain MDH1 (second series), hits give low values 0.882 | S. cerevisiae deletion strains, locus YKL085W, strain MDH1, hits give low values 0.882 | S. cerevisiae deletion strains, locus YKL190W, strain CNB1, hits give low values 0.857 | S. cerevisiae deletion strains, locus YLR058C, strain SHM2, hits give low values 0.847 | S. cerevisiae deletion strains, locus YLR113W, strain HOG1, hits give low values 0.831 | S. cerevisiae deletion strains, locus YLR268W, strain sec22, hits give low values 0.777 | S. cerevisiae deletion strains, locus YLR320W, strain mms22, hits give low values 0.872 | S. cerevisiae deletion strains, locus YLR330W, strain CHS5, hits give low values 0.886 | S. cerevisiae deletion strains, locus YML016C, strain PPZ1, hits give low values 0.885 | S. cerevisiae deletion strains, locus YML032C, strain rad52, hits give low values 0.425 | S. cerevisiae deletion strains, locus YML124C, strain tub3, hits give low values 0.932 | S. cerevisiae deletion strains, locus YMR078C, strain ctf18, hits give low values 0.814 | S. cerevisiae deletion strains, locus YMR205C, strain PFK2, hits give low values 0.831 | S. cerevisiae deletion strains, locus YMR223W, strain ubp8, hits give low values 0.825 | S. cerevisiae deletion strains, locus YNL067W, strain RPL9B, hits give low values 0.805 | S. cerevisiae deletion strains, locus YNL071W, strain lat1, hits give low values 0.868 | S. cerevisiae deletion strains, locus YNL233W, strain BNI4, hits give low values 0.841 | S. cerevisiae deletion strains, locus YNL248C, strain rpa49, hits give low values 0.858 | S. cerevisiae deletion strains, locus YNL250W, strain rad50, hits give low values 0.662 | S. cerevisiae deletion strains, locus YNL271C, strain bni1, hits give low values 0.909 | S. cerevisiae deletion strains, locus YNL298W, strain CLA4, hits give low values 0.881 | S. cerevisiae deletion strains, locus YNL307C, strain MCK1, hits give low values 0.855 | S. cerevisiae deletion strains, locus YNR052C, strain pop2, hits give low values 0.885 | S. cerevisiae deletion strains, locus YOL147C, strain pex11, hits give low values 0.898 | S. cerevisiae deletion strains, locus YOR001W, strain rrp6, hits give low values 0.857 | S. cerevisiae deletion strains, locus YOR061W, strain CKA2, hits give low values 0.876 | S. cerevisiae deletion strains, locus YOR069W, strain VPS5, hits give low values 0.891 | S. cerevisiae deletion strains, locus YOR144C, strain elg1, hits give low values 0.906 | S. cerevisiae deletion strains, locus YOR184W, strain ser1, hits give low values 0.73 | S. cerevisiae deletion strains, locus YPR119W, strain clb2, hits give low values 0.925 | S. cerevisiae deletion strains, locus YPR141C, strain kar3, hits give low values 0.886 | S. cerevisiae deletion strains, locus YPR163C, strain tif3, hits give low values 0.781 | S. cerevisiae deletion strains, locus YPR167C, strain met16, hits give low values 0.864 | S. cerevisiae deletion strains, strain wtn01, hits give low values 0.795 | S. cerevisiae strains, strain wild type, hits give low values 0.854
inactive: S. cerevisiae deletion strains, locus YKL160W, strain elf1, hits give low values 0.973 | S. cerevisiae deletion strains, locus YKR001C, strain vps1, hits give low values 0.929 | S. cerevisiae deletion strains, locus YKR026C, strain gcn3, hits give low values 0.955 | S. cerevisiae deletion strains, locus YKR091W, strain srl3, hits give low values 0.97 | S. cerevisiae deletion strains, locus YLL001W, strain dnm1, hits give low values 0.95 | S. cerevisiae deletion strains, locus YLL026W, hits give low values 0.97 | S. cerevisiae deletion strains, locus YLL041C, strain sdh2, hits give low values 0.972 | S. cerevisiae deletion strains, locus YLR027C, strain aat2, hits give low values 0.979 | S. cerevisiae deletion strains, locus YLR039C, strain RIC1, hits give low values 0.771 | S. cerevisiae deletion strains, locus YLR102C, strain apc9, hits give low values 0.942 | S. cerevisiae deletion strains, locus YLR221C, strain rsa3, hits give low values 0.936 | S. cerevisiae deletion strains, locus YLR258W, strain gsy2, hits give low values 0.968 | S. cerevisiae deletion strains, locus YLR262C, strain YPT6 (second series), hits give low values 1.01 | S. cerevisiae deletion strains, locus YLR262C, strain YPT6, hits give low values 0.755 | S. cerevisiae deletion strains, locus YLR342W, strain FKS1 (second series), hits give low values 0.86 | S. cerevisiae deletion strains, locus YLR342W, strain FKS1, hits give low values 0.987 | S. cerevisiae deletion strains, locus YLR357W, strain rsc2, hits give low values 1.04 | S. cerevisiae deletion strains, locus YLR370C, strain arc18, hits give low values 0.955 | S. cerevisiae deletion strains, locus YLR371W, strain rom2, hits give low values 0.917 | S. cerevisiae deletion strains, locus YLR384C, strain iki3, hits give low values 0.966 | S. cerevisiae deletion strains, locus YLR418C, strain cdc73, hits give low values 0.881 | S. cerevisiae deletion strains, locus YML120C, strain ndi1, hits give low values 0.96 | S. cerevisiae deletion strains, locus YMR058W, strain fet3, hits give low values 0.973 | S. cerevisiae deletion strains, locus YMR125W, strain sto1, hits give low values 0.98 | S. cerevisiae deletion strains, locus YMR129W, hits give low values 0.969 | S. cerevisiae deletion strains, locus YMR231W, strain pep5, hits give low values 0.986 | S. cerevisiae deletion strains, locus YMR307W, strain GAS1, hits give low values 0.714 | S. cerevisiae deletion strains, locus YNL153C, strain GIM3, hits give low values 0.888 | S. cerevisiae deletion strains, locus YNL183C, strain NPR1, hits give low values 0.878 | S. cerevisiae deletion strains, locus YNL209W, strain ssb2, hits give low values 0.96 | S. cerevisiae deletion strains, locus YNL322C, strain KRE1 (second series), hits give low values 0.919 | S. cerevisiae deletion strains, locus YNR049C, strain mso1, hits give low values 0.962 | S. cerevisiae deletion strains, locus YOL006C, strain TOP1, hits give low values 0.64 | S. cerevisiae deletion strains, locus YOL012C, strain htz1 0.55 | S. cerevisiae deletion strains, locus YOR070C, strain gyp1, hits give low values 0.967 | S. cerevisiae deletion strains, locus YOR080W, strain dia2, hits give low values 0.988 | S. cerevisiae deletion strains, locus YOR083W, strain WHI5, hits give low values 0.948 | S. cerevisiae deletion strains, locus YOR106W, strain vam3, hits give low values 0.966 | S. cerevisiae deletion strains, locus YOR136W, strain idh2, hits give low values 0.964 | S. cerevisiae deletion strains, locus YOR231W, strain MKK1, hits give low values 0.898 | S. cerevisiae deletion strains, locus YOR265W, strain rbl2, hits give low values 0.974 | S. cerevisiae deletion strains, locus YOR270C, strain vph1, hits give low values 0.856 | S. cerevisiae deletion strains, locus YOR290C, strain snf2, hits give low values 0.937 | S. cerevisiae deletion strains, locus YOR316C, strain cot1, hits give low values 0.933 | S. cerevisiae deletion strains, locus YPL051W, strain arl3, hits give low values 0.989 | S. cerevisiae deletion strains, locus YPL055C, strain LGE1, hits give low values 0.89 | S. cerevisiae deletion strains, locus YPL078C, strain atp4, hits give low values 1.02 | S. cerevisiae deletion strains, locus YPL106C, strain sse1, hits give low values 0.913 | S. cerevisiae deletion strains, locus YPL240C, strain hsp82, hits give low values 0.97 | S. cerevisiae deletion strains, locus YPL256C, strain CLN2, hits give low values 0.855
